Bioassay records from PubChem BioAssay.
KDM5B inhibitor = Primary screen for KDM5B Histone Demethylases FDH-coupled qHTS; Lysine-specific demethylase 5B (Homo sapiens), Q9UGL1; KDM5B demethylase, FDH-coupled NADH fluorescence (FDH is formaldehyde dehydrogenase); 220,000 tested, 2.6% active; Potency, µM (titrated, usually from 57.7 µM), actives largely listed as inhibitors; active = well fitted inhibition curve with a large enough effect; also: 0% is about no effect; nearly all actives have a fitted effect of over 70% in size
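Coupled FDH/NAD⁺ fluorescence readout. KDM5BΔAP 200 nM final; compound titration, 10 min RT preincubation; substrate mix 12.5 µM H3K4me3, 25 µM 2-OG, 50 µM Fe(II), 100 µM ascorbate, 0.25 mM NAD⁺, 0.25 U/mL FDH; ΔRFU over 30 min.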
Numbers without * were called inactive; i = inactive; ! = a repeat was not active. This is one part of a sample in which hits are shown more often than they occur. Potency is read from the fitted curve at half-maximal effect.

SMILES	KDM5B inhibitor
CN(C)C(=O)C1CCc2nnc(CNC(=O)c3ccccc3)n21 (stereo not drawn)	i
c1ccc2c(-c3ccn[nH]3)cccc2c1	i
COc1ccc(CC2CN(C(=O)c3ccnc(N)c3)CCO2)cc1 (stereo not drawn)	25.1µM*
Cc1cc2nc(-c3cccc(NC(=O)c4cc([N+](=O)[O-])ccc4N4CCOCC4)c3)oc2cc1C	i
Cc1ccc(NC(=O)C(C#N)C(=O)CCC(C)C)c(C)c1 (stereo not drawn)	i
N#Cc1cccc(NC(=O)N2CCc3c(nc(-c4ccc(F)cc4)[nH]c3=O)C2)c1	20µM*
c1c[nH]c(-c2nc3ccncc3[nH]2)c1	31.6µM*
Cc1cn2nc(C(=O)NCc3ccccc3C)cc2c(=O)[nH]1	i
CCCCNC(=O)C1CCCN(C2CCN(C3Cc4ccccc4C3)CC2)C1 (stereo not drawn)	i
CN(C)C[C@@H]1CN(Cc2ccncc2)C[C@H]1NC(=O)c1ccc(Cl)cc1	20µM*
CN1CCN(c2oc(COc3ccccc3F)nc2C#N)CC1	i
Cc1ccc(NC(=O)N2CCN(Cc3ccc(Cl)s3)CC2)cc1	i
CCCNC(=O)[C@@H]1Cc2cn(Cc3ccncc3)c3cccc(c23)[C@H](CC(C)C)N1	i
CC(=O)Nc1cccc(NC(=O)CC2(Cc3nc4ccccc4s3)CCCC2)c1	i
O=C(CSc1nccc(-c2cccs2)n1)Nc1ccccc1	i
COc1ccnc(N2CCN(CC3(O)CCCNC3)CC2)n1 (stereo not drawn)	i
CC(NC(=O)c1cc(Cl)nc(Cl)c1)C1CC2CCC1C2 (stereo not drawn)	i
COC[C@@H]1CN(c2ncccn2)C[C@H]1C(=O)O	15.8µM*
C[S+](=O)([O-])CCn1ncc2cc(OCc3cccc(-c4ccc(F)cc4)c3)ccc21	35.5µM*
O=C(O)c1cc(Cl)c(Cl)cc1C(=O)O	i
Cn1nnnc1C1CCCN(C(=O)NC2CCCCC2)C1 (stereo not drawn)	i
COC(=O)C(NC(=O)N1CCCCCCn2c(nnc2-c2ccc(F)cc2)CC1)C(C)C (stereo not drawn)	i
CC(=O)c1ccc(S(=O)(=O)N2CCN(C(=O)CN3CCC(C)CC3)CC2)cc1	i
Cc1ccccc1-c1[nH]nc2ncc(-c3cccnc3)nc12	44.7µM*
CN1Cc2c(cc(N3CCOCC3)nc2-c2cccc(N[S+](C)(=O)[O-])c2)C1=O	35.5µM*
SMILES	KDM5B inhibitor
Cc1noc(-c2ccn3c(CNC(=O)c4cccc(Cl)c4)nnc3c2)n1	i
CCc1nc(-c2c3n(c(=O)n(Cc4ccccc4C)c2=O)CCCC3)no1	i
O=C(c1ccccc1)N1CCc2sc(C(=O)N3CCN(c4ccc(F)cc4)CC3)cc2C1	i
O=C(NCCN1CCOCC1)c1ccc2nc(-c3ccccc3)cn2c1	28.2µM*
Cc1ccc(C(=O)/C(C#N)=C/c2ccccc2OCc2ccc(Br)cc2)cc1	i
O=C(c1cccc(OC2CN(C3CCN(Cc4ccccc4)CC3)C2)c1)N1CCOCC1	i
Cc1nc(N2CCCC2)c2c(C(=O)N3CCN(c4cccc(C)c4C)CC3)c(C)oc2n1	i
CCOc1cc(/C=N/O)ccc1OCc1ccccc1Cl	i
O=C1NCc2ccccc2CC12CCN(Cc1cccc3ccccc13)C2 (stereo not drawn)	i
CCN(CC)C(=S)SCC(=O)Nc1ccc(N(CC)C(C)C)cc1	i
Cc1cc(C2=NNC(=NC3CC3)SC2)c(C)n1C1CC1	i
O=C(N1CCN(c2ccccn2)CC1)C1(c2ccc(Cl)cc2)CCOCC1	79.4µM*
Cc1ccc2c(c1)/C(=C/c1ccncc1)c1cc3ccccc3nc1-2	i
Cc1cc(C)c2[nH]c(C(=O)N(C)Cc3ccc4nsnc4c3)c(C)c2c1	i
CNc1snc(C)c1C(=O)N(C)CCOc1ccccc1Cl	i
O=C(Nc1ccc(Br)cn1)Nc1ccccc1Cl	i
COCCNC(=O)C1CCN(c2nc3ccccc3o2)CC1	i
CONC(=O)C(C)NC(=O)C12CC3CC(CC(C3)C1)C2 (stereo not drawn)	i
COCCN1C(=O)c2ccccc2C(C(=O)Nc2ccc(NC(C)=O)cc2)C12CCCC2 (stereo not drawn)	i
CC(=O)c1ccc(C(=O)N(C)Cc2ccc(C)cc2C)s1	i
O=C1Nc2ccccc2CCC1n1nc(-c2ccc(Cl)cc2)ccc1=O (stereo not drawn)	i
Cc1nc(C2CC2)ncc1C(=O)O	i
Cc1ccc(-c2noc([C@@H]3Cc4nc[nH]c4CN3Cc3ccc(C(=O)O)cc3)n2)cc1	35.5µM*
Cn1ccc(NC(=O)C2(C)CCc3cnc(Nc4ccccc4)nc32)n1 (stereo not drawn)	i
O=C(NCc1cccnc1)c1ccc(C2CCCCC2)cc1	i
CC(C)C(NC(=O)CCc1ccccc1)C(=O)O (stereo not drawn)	i
CCNC(=O)NC(=O)CSc1cc(C)c2cc(C)cc(C)c2n1	i
COCC(=O)N[C@H]1C[C@H]2C(=O)NC[C@@H](CCC(=O)N3CCN(c4ccccn4)CC3)N2C1	25.1µM*
